Records with an inconclusive call do not appear. Active and inactive are the calls of the source. The call rests on the fitted dose curve; in most records, active means well fitted cell-killing curve with a large enough effect; inconclusive means small, poorly fitted or top-dose-only effect, or effect the other way; inactive means no such curve, though single readings can be large or run the other way.
Potency means the concentration at half of the fitted maximal effect.

A short description of the experiment: Quantitative High-Throughput drug screen in 47 multiple myeloma cell lines against the NCATS MIPE library collection: XG6_PLB cell viability assay (AID 1919865). Further: nearly all actives have a fitted effect of over 40% in size. The settings on record: XG6 myeloma viability, CellTiter-Glo ATP luminescence, 48 h; series mostly up to 45.8 µM. From the text:
PI: Beverly A. Mock Ph.D.
Laboratory of Cancer Biology and Genetics,
Center for Cancer Research, National Cancer Institute,
National Institute of Health, Bethesda, Maryland
Drug resistance and disease progression are common in multiple myeloma (MM) patients, underscoring the need for new therapeutic combinations. […] We hypothesized that effective combinations would reduce MYC expression and enhance p16 activity. […] These preclinical data identify potentially useful drug combinations for evaluation in drug-resistant MM and reveal potential mechanisms of combined drug sensitivity.
Described herein is the primary MIPE qHTS used to cherrypick compounds. Validated compounds were then further tested for potential synergistic activiy.
[1] Peat TJ, Gaikwad SM, Dubois W, Gyabaah-Kessie N, Zhang S, Gorjifard S, Phyo Z, Andres M, Hughitt VK, Simpson RM, Miller MA, Girvin AT, Taylor A, Williams D, D'Antonio N, Zhang Y, Rajagopalan A, Flietner E, Wilson K, Zhang X, Shinn P, Klumpp-Thomas C, McKnight C, Itkin Z, Chen L, Kazandijian D, Zhang J, Michalowski AM, Simmons JK, Keats J, Thomas CJ, Mock BA. Drug combinations identified by high-throughput screening promote cell cycle transition and upregulate Smad pathways in myeloma. Cancer Lett. 2023 Aug 1;568:216284. doi: 10.1016/j.canlet.2023.216284. Epub 2023 Jun 24. PMID: 37356470; PMCID: PMC10408729.
SEQUENCE No. (e.g., 1, 2, 3, etc.); […] (e.g., Cells, Incubation, Reagent, etc.); VALUE and DESCRIPTION.
1; Cells; 5 uL; white, solid bottom 1536-well Greiner assay plate.
2; Compounds; 23 nL; Kalypsis pin tool (Wako USA) equipped with a 1536-well pin head to transfer to the assay plates.
3; Incubation; 48 hours; 37C incubation.
4; Reagent;5uL; CellTiter Glo (Promega).
5; Detector; 425V; Luminescence; Viewlux PerkinElmer.
NOTES (numbers refer to Sequence numbers above)
1. The cell-based screening methods employed in this study were like those previously published. Briefly, the corresponding myeloma cell lines were screened in 1,536-well plates with 500 cells, 5-uL per well for inhibition of cell viability (assessed by measuring ATP levels with CellTiterGlo).
2. NCATS MIPE 4.0 library of approved and investigational drugs were added using the Kalypsis pin tool. Wells treated with DMSO only for 100% viability and media only for 0% viability were used as controls.
3. The assay plates were covered and incubated for 48 hours in a 37C, 5% CO2 incubator with controlled humidity.
4. After 48 hours, CellTilter-GloTM luminescent substrate mix (Promega) reagent was added to the assay plate and plates we incubated for 5 min at room temperature.
5. Signal was measured as median relative luminescence units on a ViewLux (PerkinElmer) multiplate reader.
[1] Heske CM, Davis MI, Baumgart JT, Wilson K, Gormally MV, Chen L, Zhang X, Ceribelli M, Duveau DY, Guha R, Ferrer M, Arnaldez FI, Ji J, Tran HL, Zhang Y, Mendoza A, Helman LJ, Thomas CJ. Matrix Screen Identifies Synergistic Combination of PARP Inhibitors and Nicotinamide Phosphoribosyltransferase (NAMPT) Inhibitors in Ewing Sarcoma. Clin Cancer Res. 2017 Dec 1;23(23):7301-7311. doi: 10.1158/1078-0432.CCR-17-1121. Epub 2017 Sep 12. PMID: 28899971; PMCID: PMC6636827.
For orientation: ATP-based viability assays read luminescence as a measure of living cells.
Regarding `C[C@H]1O[C@@H](n2cc(F)c(=O)[nH]c2=O)[C@H](O)[C@H]1O`, the Potency result is “inactive”.

Consider `COc1nc(C)cnc1NS(=O)(=O)c1cccnc1-c1ccc(-c2nnco2)cc1`, for which the Potency entry was “inactive”.

For the compound `CC[C@H](C)n1cc(C)c2c(C(=O)NCc3c(C)cc(C)[nH]c3=O)cc(-c3ccc(N4CCNCC4)nc3)cc21`, the Potency is 16.6 µM (active).

With `CC(C)(C)c1nc(-c2cccc(NS(=O)(=O)c3c(F)cccc3F)c2F)c(-c2ccnc(N)n2)s1`, the Potency was 2.96 µM (active).

For `CN[C@@H]1CN(c2ccc3c(=O)c(C(=O)O)cn(-c4nccs4)c3n2)C[C@@H]1OC`, the Potency was 1.62 µM (active).

With `CC[C@H](CC#N)OC(=O)N[C@@H](C)c1cccc(NC(=O)Nc2ccc(-c3cnco3)c(OC)c2)c1`, the Potency is 2.96 µM (active).

Consider `O=C(Nc1ncc(SCCN2CCCC2)s1)[C@]1(c2ccc(S(=O)(=O)C3CC3)cc2)C[C@@H]1C1CCCCC1`, for which the Potency was 10.5 µM (active).

Regarding `CC[C@H](NC(=O)[C@H](C)NC)C(=O)N1C[C@@H](O)C[C@H]1Cc1c(-c2[nH]c3cc(F)ccc3c2C[C@H]2C[C@H](O)CN2C(=O)[C@H](CC)NC(=O)[C@H](C)NC)[nH]c2cc(F)ccc12`, the Potency was 4.18 µM (active).

Turning to `CCC(c1ccc(O)cc1)C(CC)c1ccc(O)cc1` (stereo not given), the Potency is 0.833 µM (active).

For `OC(c1cc(C(F)(F)F)nc2c(C(F)(F)F)cccc12)C1CCCCN1` (stereo not given), the Potency is 26.4 µM (active).

For `C=C1[C@H](n2cnc3c(=O)[nH]c(N)nc32)C[C@H](O)[C@H]1CO`, the Potency entry was “inactive”.

As for `CC1=C(CC(=O)O)c2cc(F)ccc2C1=Cc1ccc(S(C)=O)cc1` (stereo not given), the Potency was 1.05 µM (active).

As to `COC(=O)[C@H](c1ccccc1Cl)N1CCc2sccc2C1`, the Potency result is “inactive”.

On to `CC(C)c1c(C(=O)Nc2ccccc2)c(-c2ccccc2)c(-c2ccc(F)cc2)n1CC[C@H](O)C[C@@H](O)CC(=O)O`, for which the Potency was 18.7 µM (active).

Regarding `CCC(=C(CC)c1ccc(O)cc1)c1ccc(O)cc1`, the Potency is 20.9 µM (active).

As to `Cc1ccccc1C(C(=O)NC1CCCCC1)N(C(=O)CNc1ccc(C#N)cc1)c1cccc(F)c1` (stereo not given), the Potency result is “inactive”.

With `CCC(=O)NCC[C@@H]1CCc2ccc3c(c21)CCO3`, the Potency result was “inactive”.

`Cc1ccc(S(=O)(=O)Nc2nc3ccccc3nc2Nc2ccc3nsnc3c2)cc1`: the Potency was 0.0724 µM (active).

Turning to `O=C(Nc1cccc(Cl)c1)Nc1ncc(CCNc2ncnc3ccsc23)s1`, the Potency was 4.18 µM (active).

Take `CC[C@]1(O)C[C@H]2CN(CCC3=c4ccccc4=N[C]3[C@@](C(=O)OC)(c3cc4c(cc3OC)N(C)[C@H]3[C@@](O)(C(N)=O)[C@H](O)[C@]5(CC)C=CCN6CC[C@]43[C@@H]65)C2)C1`: the Potency result is “inactive”.

Turning to `O=c1cc(-c2ccc(O)c(O)c2)oc2cc(O)cc(O)c12`, the Potency was 14.8 µM (active).

Consider `CCOC(=O)[C@H](CCc1ccccc1)N[C@@H](C)C(=O)N1CCCC1C(=O)O` (stereo not given in full), for which the Potency is 23.5 µM (active).

For the compound `CC(C)C[C@@H](N)[C@H](O)C(=O)N[C@H](C(=O)N[C@H](C(=O)N[C@@H](CC(=O)O)C(=O)O)C(C)C)C(C)C`, the Potency is 7.43 µM (active).

Consider `N#CC1(c2cccc(C(=O)Nc3cc(Oc4ccc5nc(NC(=O)C6CC6)sc5n4)ccc3F)c2Cl)CC1`, for which the Potency was 1.48 µM (active).

Consider `Cc1ccc2c(c1)C(=O)[C@]1(O)CCN(c3ccccc3)C1=N2`, for which the Potency result is “inactive”.

Regarding `OC1CCC(Nc2ncc3nc(Nc4c(F)cc(F)cc4F)n([C@@H]4CCOC4)c3n2)CC1` (stereo not given in full), the Potency was 9.35 µM (active).

As for `CC1CNc2c(cccc2S(=O)(=O)N[C@@H](CCCN=C(N)N)C(=O)N2CC[C@@H](C)C[C@@H]2C(=O)O)C1` (stereo not given in full), the Potency was 5.9 µM (active).

For `CCCCCCOC(=O)N=C(N)c1ccc(NCc2nc3cc(C(=O)N(CCC(=O)OCC)c4ccccn4)ccc3n2C)cc1`, the Potency is 11.8 µM (active).

Consider `CC(=O)Nc1cccc(-n2c(=O)n(C3CC3)c(=O)c3c(Nc4ccc(I)cc4F)n(C)c(=O)c(C)c32)c1`, for which the Potency is 0.332 µM (active).

For the compound `C#C[C@]1(O)CC[C@H]2[C@H]3CCc4cc(OC)ccc4[C@H]3CC[C@@]21C`, the Potency is 16.6 µM (active).

Regarding `C[C@]12CC[C@@H]3c4ccc(O)cc4CC[C@H]3[C@H]1[C@@H](O)[C@@H](O)[C@H]2O`, the Potency is 14.8 µM (active).

With `O=S(=O)(NCCNCC=Cc1ccc(Br)cc1)c1cccc2cnccc12`, the Potency was 2.64 µM (active).

On to `Nc1ncnc2c1ncn2[C@@H]1O[C@H](CO)[C@@H](O)[C@@H]1O`, for which the Potency was 2.64 µM (active).

As to `COc1cc2c(cc1OC)[C@@H]1Cc3ccc(OC)c(OC)c3CN1CC2`, the Potency entry was “inactive”.

As to `OCCn1cc(-c2ccc3c(c2)CCC3=NO)c(-c2ccncc2)n1`, the Potency is 13.2 µM (active).

On to `CC1CCN(c2cc(N3CCN(C)CC3)ccc2NC(=O)c2cc(C#N)c[nH]2)CC1`, for which the Potency result was “inactive”.

With `CC[C@H](C=C[C@@H](C)[C@H]1CC[C@H]2[C@@H]3CC=C4C[C@@H](O)CC[C@]4(C)[C@@H]3CC[C@]12C)C(C)C`, the Potency was 1.02 µM (active).

Take `Cc1cc2nc3c(=O)[nH]c(=O)nc-3n(CC(O)C(O)C(O)CO)c2cc1C` (stereo not given): the Potency is 7.43 µM (active).

`CCN(CC)CCCCNc1nc2cc(Cl)c(Cl)cc2nc1-c1ccc(-c2cccs2)s1`: the Potency is 8.33 µM (active).

For the compound `O=c1[nH]c(=O)n([C@H]2C[C@@H](O)[C@@H](CO)O2)cc1I`, the Potency result is “inactive”.

The values are drawn from PubChem BioAssay (NCATS).
